# Anthrax LT inh: blocks cellular internalization of anthrax lethal toxin | 70,000 compounds, 0.67% hits | Cells, anthrax lethal toxin internalization, FRET ratio (460/530) | Potency, µM (top dose mostly 40 µM), without a hit: at the top dose activity change, negative = inhibition, hits mostly inhibitors; also: % is scaled to controls: 0 for no effect and ±100 for the full control effect; nearly all actives have a fitted effect of over 50% in size
# AmpC det inh: AmpC beta-lactamase inhibition, detergent assay; P00811; purified AmpC, nitrocefin hydrolysis with detergent; Potency, µM (doses to about 28.7 µM), for inactives: top-dose activity change, negative = inhibition; 71,000 compounds, 0.09% hits; active = well fitted curve in the direction sought with a large enough effect; inconclusive = small, poorly fitted or top-dose-only effect; also: % is scaled to controls: 0 for no effect and ±100 for the full control effect
# Target sequence (P00811 whole entry, looked up): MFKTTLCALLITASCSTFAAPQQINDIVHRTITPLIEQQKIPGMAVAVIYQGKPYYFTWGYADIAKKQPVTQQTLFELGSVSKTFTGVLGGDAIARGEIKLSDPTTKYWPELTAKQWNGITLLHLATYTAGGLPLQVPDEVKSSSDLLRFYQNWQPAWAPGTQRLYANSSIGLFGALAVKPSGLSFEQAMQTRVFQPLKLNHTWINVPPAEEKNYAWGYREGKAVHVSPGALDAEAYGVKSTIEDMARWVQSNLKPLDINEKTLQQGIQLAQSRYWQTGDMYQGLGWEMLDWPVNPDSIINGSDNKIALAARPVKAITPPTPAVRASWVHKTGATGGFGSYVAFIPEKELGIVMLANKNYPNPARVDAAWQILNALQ
#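 E. coli AmpC (5.3 nM) in 20 mM phosphate pH 7.0 with 0.01% Triton X-100, preincubated 15 min RT with compound; nitrocefin (2 uL of 800 uM stock) hydrolysis followed by 480 nm absorbance every 20 s over 4 min.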
# AmpC inh no det: AmpC beta-lactamase inhibition, detergent-free assay; P00811; AmpC nitrocefin hydrolysis, absorbance 480 nm, no detergent; Potency, µM (highest dose often 28.7 µM), without a hit: top-dose activity change, negative = inhibition; AID 585; 71,000 compounds, 1.8% hits; also: % of control where 0% means no effect
#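 Enzyme, pH 7.0 phosphate. Compound titrations were pre-incubated with AmpC for 15 min at room temperature before nitrocefin (stock 800 uM) addition; product formation was recorded at 480 nm every 20 s for 4 min.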
# Prx2 Sm inh: inhibitors of Schistosoma mansoni peroxiredoxin 2; S. mansoni Prx2 activity coupled to TGR/GSH (TGR is thioredoxin glutathione reductase), NADPH fluorescence loss, qHTS; Potency, µM; 65,000 compounds, 0.07% hits
#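 Coupled assay in which S. mansoni TGR passes NADPH reducing equivalents via glutathione to Prx2, which reduces H2O2. Compounds were preincubated 15 min at room temperature with 25 nM TGR/50 nM Prx2 mix. Kinetic NADPH fluorescence loss (ex 365/em 450 nm) was monitored.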
# Numbers without * were called inactive; ? = inconclusive; · = no result shown; [ ] = remark or other dose. Rows were chosen to be rich in hits. Some 2.4% of all compounds tested hit in one or more screens of this group. Unless noted, calls follow the shape of the full dose curve. Potency is read from the fitted curve at half-maximal effect.
SMILES,Anthrax LT inh,AmpC det inh,AmpC inh no det,Prx2 Sm inh
NCCOC[C@H](N)C(=O)O,-12%[8 µM],-5%[5.75 µM],5%[5.75 µM],>57
O=C1CC(c2ccc(S(=O)(=O)NC3CC3)cc2)CN1 (stereo unspecified),13%,15%,4µM*[single pt active],>57
COc1ccc([C@H](O)c2ccccn2)cc1,-7%[8 µM],-7%[5.75 µM],2%[5.75 µM],>57
Nc1c(S(N)(=O)=O)cc(S(N)(=O)=O)cc1S(N)(=O)=O,?,-4%[5.75 µM],-6%[5.75 µM],>57
COc1ccc(-c2cc3ccccc3n2CC(O)CN2CCOCC2)cc1 (stereo unspecified),-3%,10%,144%,>57
C[C@H]1CC[C@@H]2[C@@H](C)C(=O)O[C@H]3O[C@@]4(C)CC[C@@H]1[C@]32OO4,?,-1%,6%,>57
COc1ccc(C2CC(=O)N3CN(c4ccccc4F)CSC3=C2C#N)cc1OC (stereo unspecified),10%,13%,1%,>57
CN(CC(=O)NC1CCCCCCC1)S(=O)(=O)c1cccc2cccnc12,-9%,3%,4µM*[single pt active],>57
O=C(Nc1cccc(Br)c1)c1cc2ccccc2o1,5µM*,-3%,-4%,·
O=C(CN1CCC(n2nnc3cc(F)ccc32)CC1)NC1CC1,-8%,-3%,3%,>57
COC(=O)CCc1nc2ccccc2[nH]c1=O,0%,4%,-5%,>57
CN(C)CCOC(=O)c1ccc(N)cc1,0%[8 µM],-4%[5.75 µM],2%[5.75 µM],>57
O=C(O)CC(CC(=O)Nc1nncs1)c1ccccc1 (stereo unspecified),4%,-5%,-21%,>57
CN(C)c1ccc(N)cc1,?,10%,39%,·
Cn1nc(-c2ccc(Cl)cc2)c2cc(C(=O)N3CCC(N4CCCCC4)CC3)sc21,-7%,16%,44%,>57
O=C(CCl)c1ccc(Cl)cc1Cl,5µM*,12%,-3%,·
O=C(COc1ccc(Cl)cc1)NCc1nnc(SCC(=O)Nc2ccccc2)o1,-3%,-4%,30%,>57
CCC(NC(=O)OC(C)(C)C)C(=O)Oc1ccc2c3c(c(=O)oc2c1)CCC3 (stereo unspecified),·,-2%,44%,55*
CCCCC/C=C\C/C=C\C/C=C\C/C=C\CCCC(=O)NCC(=O)O,6%,-5%,146%,>57
COc1cc(C(=O)O[C@@H]2CC(C)=CC[C@@]3(C)CC[C@](O)(C(C)C)[C@H]23)ccc1O,?,-3%,-15%,>57
CCN1C(=O)[C@H]2[C@H]3[C@H](O)[C@H](O)C/C(=N/OC[C@@H](O)COCc4ccco4)[C@@H]3CC[C@@H]2C1=O,-2%[8 µM],·,·,·
O=C(Nc1ccc(O)cc1)C1CC=CCC1 (stereo unspecified),-1%,7%,13µM*[single pt active],>57
Cc1cc(-c2ccccc2)n2ncc(C#N)c2n1,-13%,13%,4µM*[single pt active],>57
O=C(NC1CCCCCC1)C1CCN(S(=O)(=O)c2cccc3cccnc23)CC1,-15%,30%,23%,>57
Cc1nc(NC(=O)c2ccccc2)sc1-c1csc(NCc2ccco2)n1,?,14%,13µM*,>57
SMILES,Anthrax LT inh,AmpC det inh,AmpC inh no det,Prx2 Sm inh
COc1cccc(-n2c(Cc3cc(=O)[nH]c(=O)[nH]3)nnc2SCc2cccnc2)c1,-1%,14%,4µM*[single pt active],>57
Cc1ccccc1-c1nc(CS(=O)(=O)CC(=O)NCCN2CCOCC2)c(C)o1,-12%,6%,54%,>57
O=C(CSc1nc(-c2ccccc2)cs1)Nc1nccs1,2%,-3%,10µM*,>57
Cc1ccc(SCN2CCCCC2)cc1 (tested in a mixture with another compound),?,-4%[5.75 µM],-5%[5.75 µM],>57
CCCSc1nc(C)c(-c2csc(C(C#N)=C3CCCC3)n2)cc1C#N,-12%,0%,13µM*,>57
COc1cccc(-c2cc(N(C)Cc3ccco3)ncn2)c1,-12%,-4%,19%,>57
Nc1ncnc2nc[nH]c12.Nc1ncnc2nc[nH]c12.[Cl][Pt]([Cl])([Cl])[Cl],-13%[8 µM],-3%[5.75 µM],-12%[5.75 µM],>57
COc1ccc(S(=O)(=O)Cc2ccc(C(=O)N3CCN(c4ccccn4)CC3)o2)cc1,-14%,11%,4µM*[single pt active],>57
O=c1c(-c2ccccc2)coc2c(CN3CCCC3)c(O)ccc12,14%,-4%,-8%,>57
Cc1cc(NC(=O)C2CCCN(S(=O)(=O)c3c(C)noc3C)C2)no1 (stereo unspecified),-5%,13%,4µM*[single pt active],>57
O=C(O)c1cc[c]([Hg][Cl])cc1,?,-8%,-10%,0.44*
O=C(O)/C=C\c1c2ccc(=O)c(O)c-2oc2c(O)c(O)ccc12,?,2µM*,1.6µM*,>57
Cc1ccccc1NS(=O)(=O)c1ccc2[nH]cc(C(=O)N(C)Cc3ccco3)c(=O)c2c1,6%,1%,-14%,>57
Cc1ccc(-c2nc(NC(=O)CSc3nnc4scc(-c5ccccc5)n34)ns2)cc1,?,26%,4µM*[single pt active],>57
CCN(CC)CCO[C@H]1CC[C@@]2(C)C(=CC[C@@H]3[C@H]2CC[C@]2(C)C(=O)CC[C@H]32)C1,25µM*,-2%,44%,>57
CCOC(=O)CCc1c(C)n(CC)c2ncnn2c1=O,-3%,12%,4µM*[single pt active],>57
CN1CCN(S(=O)(=O)c2ccc(NC(=O)Nc3cccc(Cl)c3)cc2)CC1,13µM*,-3%,13%,>57
Cc1cnc(CNc2ncncc2-c2cccc(C#N)c2)cn1,-2%,7%,4%,>57
CCOC(=O)c1ccccc1NC1c2ccccc2C(=O)N1c1ccc(C)cn1 (stereo unspecified),?,13%,4µM*[single pt active],>57
COc1cc(NC2c3ccccc3C(=O)N2c2ccc(C)cn2)cc(OC)c1OC (stereo unspecified),6%,13%,76%,>57
Cc1noc(C)c1S(=O)(=O)N1CCCC(C(=O)Nc2ccc(Cl)cn2)C1 (stereo unspecified),-2%,-4%,11%,>57
COc1ccc(-n2c(Cc3cc(=O)[nH]c(=O)[nH]3)nnc2SCC(=O)NC2CCCC2)cc1,4%,13%,4µM*[single pt active],>57
Cc1cccc(N2CSC3=C(C#N)C(c4ccc(C)o4)CC(=O)N3C2)c1 (stereo unspecified),·,-11%,16µM*,>57
Cc1cc(C(=O)CSc2nn(-c3ccccc3)c(=S)s2)c(C)n1Cc1ccco1,?,-1%,13µM*,>57
CCC/C=C(\CCC)C(NC(=O)c1ccc(C(F)(F)F)cc1)c1ccccc1 (stereo unspecified),-17%,3%,20µM*[single pt active],>57
COc1cccc(Nc2ncc3ncc(=O)n(C[C@H]4CCCO4)c3n2)c1,6%,-3%,54%,>57

# Screening results (PubChem)
